Screening results from PubChem.
This is a sample that favours compounds with a hit; in the whole collection about 3.1% have one here.
D3 ag: agonists of human D3 dopamine receptor | D3R DiscoveRx beta-arrestin cells, luminescence, 90 min | max activation, % | 410,000 tested, 0.58% active | P35462; in the data active = max activation above about 30%; also: 0% is about no effect
Target sequence (P35462 whole entry, looked up): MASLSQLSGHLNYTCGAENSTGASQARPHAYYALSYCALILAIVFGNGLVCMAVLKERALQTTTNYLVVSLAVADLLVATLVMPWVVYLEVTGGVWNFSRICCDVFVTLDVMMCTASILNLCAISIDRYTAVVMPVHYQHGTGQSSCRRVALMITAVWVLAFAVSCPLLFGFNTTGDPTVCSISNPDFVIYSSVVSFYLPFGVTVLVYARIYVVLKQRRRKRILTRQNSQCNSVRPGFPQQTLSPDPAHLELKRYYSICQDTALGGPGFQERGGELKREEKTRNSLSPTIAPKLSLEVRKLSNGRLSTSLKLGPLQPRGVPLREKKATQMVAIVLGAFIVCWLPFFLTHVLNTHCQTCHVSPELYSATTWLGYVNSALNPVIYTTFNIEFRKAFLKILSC
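Cells at 1500/well, incubated overnight, then treated with pinned compounds (dopamine as control) for 90 min at 37 degrees C. DiscoveRx reagent added for 30 - 60 minutes at room temperature; luminescence read.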
DRD3 antagonist: antagonists of human D3 dopamine receptor; P35462; D3R cells, DiscoveRx beta-arrestin luminescence, antagonist mode; active compounds read low; max response, negative = inhibition, %; 360,000 tested, 2.5% active; AID 652054; in the data active = max response below about -50%; inconclusive = no clear call, values can overlap the other calls; also: % is scaled to controls: 0 for no effect and ±100 for the full control effect
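Cells expressing the human receptor were seeded at 1500 cells/well, incubated overnight at 37 degrees C in 5% CO2, then exposed to library compounds with dopamine controls for 90 minutes at 37 degrees C before luminescent detection.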
RGS4 inh: human RGS4 inhibition; Transcreener GDP fluorescence polarization, RGS4-accelerated GTP hydrolysis; Potency, µM (doses to about 114 µM), for inactives: at the top dose activity change, negative = inhibition, hits mostly inhibitors; 390,000 tested, 0.039% active; active = well fitted inhibition curve with a large enough effect; inconclusive = small, poorly fitted or top-dose-only effect; inactive = no such curve, though single readings can be large or run the other way; also: potency is read from the fitted curve at half-maximal effect; % is scaled to controls: 0 for no effect and ±100 for the full control effect; nearly all actives have a fitted effect of over 75% in size
Target sequence (P49798 whole entry, looked up): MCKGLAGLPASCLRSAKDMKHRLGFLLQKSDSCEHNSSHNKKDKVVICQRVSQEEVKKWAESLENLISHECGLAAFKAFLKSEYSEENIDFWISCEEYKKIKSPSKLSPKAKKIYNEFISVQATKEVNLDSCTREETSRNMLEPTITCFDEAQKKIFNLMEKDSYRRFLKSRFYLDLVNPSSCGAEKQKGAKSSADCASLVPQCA
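MLSMR compounds (23 nl, pin-transferred) preincubated 10 min at room temperature with a 500nM (2x) first reagent, then RGS4 at 900nM (2x) plus Transcreener GDP mix added; fluorescence polarization (620/688 nm) read before and after 90 min at 30 °C.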
uPA generation: cell surface uPA generation inhibition; 330,000 tested, 0.31% active; cell surface uPA generation assay, qHTS; AID 540303; Potency, µM (highest dose often 38.3 µM), inactives show at the top dose activity change, negative = inhibition, actives largely listed as inhibitors; active = well fitted inhibition curve with a large enough effect; inconclusive = small, poorly fitted or top-dose-only effect; inactive = no such curve, though single readings can be large or run the other way; tested in mouse RAW 264.7 cells; also: potency is read from the fitted curve at half-maximal effect; % is scaled to controls: 0 for no effect and ±100 for the full control effect; nearly all actives have a fitted effect of over 55% in size
* hit, by the source's call; i = inactive; ? = inconclusive; / = not tested or not shown; [ ] = another dose, or the depositor's remark.

SMILES	D3 ag	DRD3 antagonist	RGS4 inh	uPA generation
CC(C)CCNC(=O)c1ccc2nc(Cc3ccccc3)oc2c1	8	/	5%	/
COc1cc2cc(NC(C)=O)cc(NCc3ccccc3)c2cc1OC	-19	?	-49%	-4%
CN(CC(=O)Nc1ccc(Cl)cc1)C(=O)c1cccc(S(=O)(=O)NCc2ccccc2)c1	-31	-64*	-16%	-7%
O=C1CN(C(=O)c2ccccc2C(F)(F)F)C(c2ccccc2)c2cc(F)ccc2N1 (configuration not stated)	6	/	-1%	/
COC(=O)C1=C(C)NC2=C(C(=O)c3ccccc32)C1c1cccc(OC)c1 (configuration not stated)	3	-14	4%	5%
O=c1cc(-c2ccccc2)c2cc(Cl)c3c(c2o1)CN(Cc1ccccc1)CO3	11	/	2%	/
CCCCCCCCCC[N+](C)(C)CC/C=C1/c2ccccc2Sc2ccc(Cl)cc21	-2	-113*	11%	-12%
CCOc1cc2[nH]c(=O)n(CCCCC(=O)N3CCN(c4ccccc4OC)CC3)c(=O)c2cc1OCC	17	/	-2%	/
COCCNC(=O)c1onc(CSc2ccc(F)c(F)c2)c1C(=O)NCCOC	30*	0	7%	10%
Cc1nc2c(O)cccc2c(=O)[nH]1	/	/	i	/
CC(O)(c1cccnc1)c1nc(-c2cccc(C(F)(F)F)c2)cs1 (configuration not stated)	38*	1	/	/
CN1CCN(c2nc(-c3ccco3)cc(C(F)(F)F)n2)CC1	-32	-92*	6%	/
CCCc1cc(=O)[nH]c(SCc2nc3ccccc3s2)n1	43*	39	-2%	/
COc1ccc(NC(=O)CC2C(=O)N(c3ccc(F)cc3)C(=O)N2Cc2ccc3c(c2)OCO3)cc1 (configuration not stated)	10	/	6%	/
COCCn1c(SCC(=O)Nc2ccc(F)c(Cl)c2)nc2c(oc3ccccc32)c1=O	5	/	-1%	/
COCOc1cccc(CN2CCC(C)(Oc3cccc(C#N)c3)C2)c1 (configuration not stated)	-18	-50*	/	/
COc1cccc(OCc2ccc(Cl)cc2)c1C#N	0	4	-12%	8.9µM*
CCN(CC)CCOC(=O)c1ccc(NC(=O)/C=C/c2cccs2)cc1	-12	-101*	-37%	13%
CCOc1ccc(Nc2nnc(SCc3nc4ccccc4c(=O)[nH]3)s2)cc1	-16	-62*	-21%	-5%
CN1CCc2ccccc2Cc2[nH]c3ccccc3c2CC1	-54	-110*	?	-4%
CCCOc1ccc(CNC(=S)Nc2ccccc2)cc1Cl	-4	-15	-27%	2%
COc1cc(/C=C/C(=O)OC2CC3CCC2(C)C3(C)C)ccc1O (configuration not stated)	-2	-50*	-14%	-6%
COc1ccccc1OCCCCNCCO	-7	-13	1%	-2%
Cc1csc2nc(COc3ccccc3NC(=O)c3ccco3)cc(=O)n12	8	/	3%	/
Cc1ccc(C(=O)COC(=O)CNC(=O)C(c2ccccc2)c2ccccc2)cc1[N+](=O)[O-]	0	-64*	3%	0%
SMILES	D3 ag	DRD3 antagonist	RGS4 inh	uPA generation
CCOc1cccc(OCCCCN2CCCCC2)c1	-13	-66*	-4%	0%
COCCNC(=O)c1ccc2c3n(nc2c1)-c1ccc(C)cc1CO3	5	25	-17%	?
CC1CN(CCCCSc2ccccc2)CC(C)O1 (configuration not stated)	-20	-11	-4%	12%
CCc1ccc(CNC(=O)C2CCCN(c3nn4cc(-c5ccc(F)cc5)nc4s3)C2)cc1 (configuration not stated)	-9	/	-37%	/
CSCCC(c1nnnn1C1CCCCC1)N1CCN(C/C=C/c2ccccc2)CC1 (configuration not stated)	-10	-89*	/	/
CCOC(=O)C(=CNc1cccc(C)c1C)C(=O)OCC	39*	40	28%	11%
Cc1ccc(S(=O)(=O)Cn2cnnn2)cc1	-1	-78*	-12%	3%
CCC(C)NC(=O)CC(NS(=O)(=O)c1ccc(Cl)cc1)c1ccco1 (configuration not stated)	1	-53*	19%	-6%
COc1ccc(C[C@H]2CN3C(=NC[C@@H]3Cc3ccccc3)N2CCNC(=O)c2ccc(C)c(Br)c2)cc1	-51	-100*	-14%	-16%
CN1CCCC(CC2Oc3ccccc3Sc3ccccc32)C1 (configuration not stated)	-39	-84*	-3%	-7%
Cc1cccc(-c2cc(=O)c(C(=O)O)cn2-c2ccc(F)cc2F)c1	0	-79*	15%	-4%
COC(=O)c1ccc(NC(=O)C(=O)NCC(c2cccnc2)N2CCc3ccccc32)cc1 (configuration not stated)	15	/	-14%	/
Cc1c(S(=O)(=O)N2CCN(c3cccc(C(F)(F)F)c3)CC2)c(=O)n(C)c(=O)n1C	-7	-27	2%	-2%
Clc1ccccc1N1CCN(Cc2c[nH]c3ccccc23)CC1	-29	-78*	-37%	-6%
Cc1ccc(C)c(C(=O)Cn2ncc(Cl)c(Cl)c2=O)c1	-9	-28	1%	-5%
Cn1c(=O)c2c(c3ccccc31)OC(=O)CC2c1ccc(C(F)(F)F)cc1 (configuration not stated)	-1	/	10%	/
CCOC(=O)c1c(CN2CCCCC2)n(C)c2cc(Br)c(O)cc12	-59	-87*	-16%	/
COc1ccc(C(=O)Cn2c(C)nc([N+](=O)[O-])c2Br)cc1	-25	-56*	-13%	-14%
COc1ccc(CC(C)N2CCN(c3cccc(C(F)(F)F)c3)CC2)cc1OC (configuration not stated)	-23	-88*	35%	10%
O=C(O)c1cccc(NC(=O)c2ccc(Cl)c(S(=O)(=O)N3CCCCCC3)c2)c1	2	-9	19%	6.3µM*
COc1cc(OC)c(N(C)C(=O)c2cn(C3CCCC3)c(=O)c3c2c2ccccc2n3C)cc1Cl	-4	/	16%	/
CCOC(=O)N1C/C(=C\c2ccccc2)C(=O)/C(=C/c2ccccc2)C1	-3	-52*	-2%	9%
CN1CCC(=C2c3ccccc3CCc3cccnc32)CC1	-25	/	/	/
O=C(NC(c1ccccc1)c1ccsc1)C1CCN(CCOc2ccc(Cl)cc2Cl)CC1 (configuration not stated)	52*	56	/	/
Cc1cc(C)c(OCCCCNCc2ccccc2)c(Cl)c1	-59	-76*	1%	/
O=C(Cn1c(=O)c2cccn2c2ccc(F)cc21)NCCCN1CCN(c2ccccc2F)CC1	2	-92*	-21%	-2%
O=C(NCc1ccccc1)c1ccc(-c2ccccc2C(F)(F)F)o1	-90	-56*	-21%	11%
O=C(CSCc1ccccc1)N/N=C/c1ccc(OCC(=O)N2CCCCC2)cc1	3	2	19%	-4%
